Experiment [1] in a line: compounds altering viability of human ES cells (AID 493140; call rule not given here;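 also: cells exposed to compounds for four days before counting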). The conditions noted are these: human embryonic stem cell survival screen; stronger effect = higher value.
Experiment [2] in a line: P. berghei load reduction in hepatocytes – cell-based, HepG2, luciferase luminescence, HepG2 viability, primary screen (AID 624349; in the data active = parasite load remaining mostly below about 12%, no sharp cut-off; inactive = mostly above about 10%;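 also: 100% = mean of DMSO negative control wells on the same plate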). The conditions noted are these: P. berghei liver stage in HepG2, luciferase luminescence, concentration not given here; parasite load remaining: stronger effect = lower value; viability: measured here: HepG2 viability without parasites.
Experiment [3] in a line: Wnt pathway potentiators raising nuclear beta-catenin – imaging, WNT3A-conditioned medium, mouse C2C12, NPC library, primary screen (AID 1117326; in the data active = nuclear beta-catenin stimulation mostly above about 4.2%, no sharp cut-off; inactive = mostly below about 10%). The note with it: stronger effect = higher value.
Experiment [4] is described as follows: stimulators of insulin release from INS-1E, primary screen, cell-based, 5 mM glucose, NPC library (AID 1117329;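 active = compound raises insulin release from rat beta cells at 5 mM glucose, no numeric limit stated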). The note with it: rat INS-1E insulin secretion, at 10 µM, stronger effect = higher value.
Experiment [5] in a line: growth inhibition of GSK3B-pretreated HCT116 cells – cell-based, CellTiter-Glo, 0.2 to 20 µM (AID 1117336;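 active = compounds lowering colon cancer cell viability after pretreatment blocking the GSK3B kinase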). The conditions noted are these: HCT116 viability after GSK3B inhibitor, at 20 µM, stronger effect = higher value.
Experiment [6] can be described thus: inhibition of endothelial tube formation, primary screen, imaging, VEGF stimulated, CD31 staining, tube area, NPC library (AID 1117340;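 active = compound that reduces growth-factor-driven endothelial tube area in a mixed cell culture, no cutoff stated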). The note with it: VEGF-stimulated ADSC/ECFC co-culture, at 10 µM, stronger effect = higher value.
Experiment [7] can be described thus: GLP1 release stimulators, primary, NCI-H716, NPC library (AID 1117341). The note with it: NCI-H716 cells, at 10 µM, stronger effect = higher value.
Experiment [8] can be described thus: HCT116 colon cancer cell growth inhibition, primary screen, CellTiter-Glo luminescence, NPC library (AID 1117342;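 active = compounds that lower survival of HCT116 colon cancer cells in the luminescence readout, no numeric limit stated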). The conditions noted are these: at 20 µM (top of the series). Background: ATP-based viability assays read luminescence as a measure of living cells.
Experiment [9] is described as follows: reduced SW480 viability measured with CellTiter-Glo, NPC library, primary (AID 1117343;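 active = compounds that lower viability of the colon cancer cells in the luminescence readout, with no numeric limit stated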). The note with it: CellTiter-Glo luminescence; at 20 µM (top of the series) unless noted.
A short description of experiment [10]: NPC library primary testing for decreased DLD-1 cell viability via CellTiter-Glo (AID 1117346;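 active = compounds that lower survival of DLD-1 colon cancer cells in the luminescence readout, no cutoff given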). The note with it: DLD-1 viability, CellTiter-Glo luminescence; at 20 µM (top of the series).
A short description of experiment [11]: EMT-state selective cytotoxicity in co-culture – imaging, PC-3E GFP, TEM4-18 mCherry, primary screen (AID 1345086;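 active = compounds killing one labelled cell type while sparing the other, by normalised counts and ratio limits, not self-fluorescent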;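 as to all read-outs here: cells exposed to compound for 72 h before imaging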;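 as to red/green cell ratio (normalised): normalised mesenchymal count divided by normalised epithelial count so high means epithelial killing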). The note with it: PC-3E GFP / TEM4-18 mCherry co-culture, imaging cell counts, at 1 µM; for red/green cell ratio (normalised): actives lie on both sides, counts scaled to control wells, 1 = unselective.
Experiment [12] is described as follows: viability loss with induced miR-34 in A549 – imaging, A549 dox-inducible miR-34, nuclei and caspase counts, primary screen (AID 1347080;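 active = compounds whose cell count with miR-34 switched on is under 0.7 times the count with it off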). The note with it: A549 miR-34 inducible, Hoechst nuclei count, 48 h.
Experiment [13] can be described thus: MELAS cybrid and Rieske KO viability enhancers – cell-based, MELAS cybrids, Rieske KO mouse fibroblasts, CellTiter-Glo, primary screen (AID 1508586;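 active = mean z-score across replicates of 1.96 or higher in either the MELAS or the Rieske mutant cell line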;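 also: z relative to plate mean and SD of compound and empty wells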). The note with it: low glucose.
Experiment [14] has as its target NAD(+) hydrolase SARM1 (Homo sapiens) (UniProt Q6SZW1). Put plainly: blocking NAD cleavage by SARM1 SAM-TIR – cell lysate, NAD-Glo luminescence (AID 1508614;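 active = compound whose remaining NAD level is above about 45 nM, limit read from the data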;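 also: higher remaining NAD means stronger inhibition of SARM1 NADase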). The note with it: SAM-TIR HEK293T lysate NADase, at 1 µM, stronger effect = higher value.
Where [15] appears, read: measured here: epithelial PC-3E GFP cell survival.
Where [16] appears, read: measured here: mesenchymal TEM4-18 mCherry cell survival.
The mark [17] stands for this setting: stronger effect = lower value, cell number ratio, induced over uninduced.
[18] abbreviates: measured here: relative caspase fold change +Dox/-Dox.
Where [19] appears, read: measured here: total cells with miR-34 induction, stronger effect = lower value.
[20] abbreviates: measured here: total cells without miR-34 induction.
Where [21] appears, read: MELAS cybrid survival, CellTiter-Glo 48 h, stronger effect = higher value.
Setting [22] is: Rieske KO mouse fibroblast survival, CellTiter-Glo 72 h.

Where “and” joins values, the source holds several entries; their conditions need not be identical. Identical values can stand only once. Calls of active or inactive are those of the source.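 The calls were made as follows, unless noted: active = compound raises GLP1 secretion from the human gut endocrine cells, with no numeric limit stated; inactive = the rest.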

Sequence of NAD(+) hydrolase SARM1 (Homo sapiens) (Q6SZW1 whole entry, looked up): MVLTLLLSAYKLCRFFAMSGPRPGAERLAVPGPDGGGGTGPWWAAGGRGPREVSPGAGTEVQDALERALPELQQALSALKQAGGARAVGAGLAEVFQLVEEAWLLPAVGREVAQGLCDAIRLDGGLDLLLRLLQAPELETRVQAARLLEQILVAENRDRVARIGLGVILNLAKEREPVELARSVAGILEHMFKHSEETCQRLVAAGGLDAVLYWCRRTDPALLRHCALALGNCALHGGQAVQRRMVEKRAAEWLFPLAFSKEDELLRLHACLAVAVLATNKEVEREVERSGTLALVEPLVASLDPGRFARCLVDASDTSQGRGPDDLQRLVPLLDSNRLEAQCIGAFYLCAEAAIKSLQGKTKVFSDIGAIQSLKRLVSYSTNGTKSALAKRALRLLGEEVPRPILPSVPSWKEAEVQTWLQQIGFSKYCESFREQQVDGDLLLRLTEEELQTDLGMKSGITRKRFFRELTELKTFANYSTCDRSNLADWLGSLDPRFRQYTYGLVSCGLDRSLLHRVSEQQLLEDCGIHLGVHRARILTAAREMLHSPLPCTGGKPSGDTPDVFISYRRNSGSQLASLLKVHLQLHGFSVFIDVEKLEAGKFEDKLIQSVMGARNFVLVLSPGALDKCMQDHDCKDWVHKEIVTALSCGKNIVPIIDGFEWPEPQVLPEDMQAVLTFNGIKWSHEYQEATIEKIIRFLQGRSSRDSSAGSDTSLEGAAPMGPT

With `CCN1C(=O)NC(c2ccccc2)C1=O` (stereo not drawn), the survival in [1] was 2.42 (inactive). The parasite load remaining in [2] was 83.9% (inactive). Further, the viability (in general, a read-out of living cells in per cent, often relative to untreated cells) in [2] worked out at 100%. Moreover, the nuclear beta-catenin stimulation in experiment [3] (at 10 µM) is -2.4% (inactive); in experiment [3] (stimulation, at 2 µM), -0.9%. Also, the insulin secretion stimulation in experiment [4] was -1% (inactive). Also, the viability decrease in experiment [5] was -5.5% (inactive). Also, in experiment [6], the tube area decrease was -23% (inactive). The GLP1 secretion stimulation in experiment [7] was 7% (inactive). Besides, the inhibition of viability in [8] was -1% (inactive). For the same molecule, the viability decrease (inhibition) in experiment [9] is 2.2% (inactive); in experiment [10] it was 8.6% (inactive). The red/green cell ratio (normalised) in experiment [11] was 0.92 (inactive). Also, the normalised cell number was determined as 1.08 in experiment [11] (setting [15]) and 1 in [11] (setting [16]). Further, the fold change is 0.858 (inactive) in experiment [12] (setting [17]) and 1.11 in [12] (setting [18]). Moreover, the cell count amounted to 8830 in experiment [12] (setting [19]) and 10300 in [12] (setting [20]). Besides, the figures for the z-score in experiment [13] (setting [21]) and in experiment [13] (setting [22]) were 0.723 (inactive) and 0.79, respectively. Moreover, the remaining NAD in [14] was 10 nM (inactive).
For `O=c1[nH]c(=O)c2ccccc2o1`, the nuclear beta-catenin stimulation is 0.9% (inactive) in experiment [3] (at 10 µM) and 0.3% in [3] (stimulation, at 2 µM). In experiment [4], the insulin secretion stimulation is -1.9% (inactive). Besides, in experiment [5], the viability decrease is -6.75% (inactive). Moreover, the tube area decrease in experiment [6] is 10.2% (inactive). Also, the GLP1 secretion stimulation in experiment [7] is 0.9% (inactive). Besides, the inhibition of viability in experiment [8] was -33.3% (inactive). For the same molecule, the viability decrease (inhibition) is 102% (active) in experiment [9] and -5.5% (inactive) in [10]. Besides, the red/green cell ratio (normalised) in [11] is 0.79 (inactive). Further, the normalised cell number in [11] (setting [15]) turned out to be 1.11; in [11] (setting [16]) it was 0.88. Moreover, the fold change in experiment [12] (setting [17]) was 0.86 (inactive); in experiment [12] (setting [18]), 0.838. Besides, the cell count was 8540 in experiment [12] (setting [19]) and 9930 in [12] (setting [20]). In addition, the remaining NAD in experiment [14] was 10 nM (inactive).
For the molecule `CCCCNc1ccc(C(=O)OCCOCCOCCOCCOCCOCCOCCOCCOCCOC)cc1`, in experiment [1], the survival was 33.2 (inactive). For the same molecule, in [2], the parasite load remaining is 14% (inactive) and 88.5% (inactive). Further, the viability in [2] was 47.7% and 90.2%. Also, the nuclear beta-catenin stimulation in experiment [3] (at 10 µM) is -0.8% (inactive); in experiment [3] (stimulation, at 2 µM) it was 0.5%. Besides, in experiment [4], the insulin secretion stimulation is -2.3% (inactive). The viability decrease in experiment [5] was 9.3% (inactive). Besides, the tube area decrease in experiment [6] is 4.2% (inactive). Besides, the GLP1 secretion stimulation in experiment [7] was -2.3% (inactive). In addition, in experiment [8], the inhibition of viability is 31.5% (inactive). Further, the viability decrease (inhibition) in experiment [9] is 13% (active); in experiment [10], -17.6% (inactive). In [11], the red/green cell ratio (normalised) is 1.21 (inactive). For the same molecule, the normalised cell number was found to be 0.86 in [11] (setting [15]) and 1.04 in [11] (setting [16]). For the same molecule, the fold change in experiment [12] (setting [17]) is 0.937 (inactive); in experiment [12] (setting [18]), 1.37. The cell count worked out at 8120 in [12] (setting [19]) and 8660 in experiment [12] (setting [20]). For the same molecule, the z-score is -0.167 (inactive) in [13] (setting [21]) and 0.149 in [13] (setting [22]). Besides, in experiment [14], the remaining NAD was 10 nM (inactive).
As to `CCCCOCCOCCOCc1cc2c(cc1CCC)OCO2`, the nuclear beta-catenin stimulation in experiment [3] (at 10 µM) was 0.2% (inactive); in experiment [3] (stimulation, at 2 µM), 1.7%. Further, the insulin secretion stimulation in [4] was 1.3% (inactive). The viability decrease in experiment [5] is -13.9% (inactive). Moreover, in experiment [6], the tube area decrease was -2.7% (inactive). Besides, in [7], the GLP1 secretion stimulation is -2.6% (inactive). Moreover, the inhibition of viability in experiment [8] was 24.7% (inactive). In addition, the viability decrease (inhibition) in experiment [9] was 11.6% (inactive); in [10], 14.4% (inactive). Further, the red/green cell ratio (normalised) in experiment [11] was 0.78 (inactive). Besides, the normalised cell number in experiment [11] (setting [15]) was found to be 1.28; in [11] (setting [16]), 1. In addition, the fold change in [12] (setting [17]) is 0.878 (inactive); in experiment [12] (setting [18]), 0.573. The cell count in experiment [12] (setting [19]) was 7660; in experiment [12] (setting [20]) it was 8730. The remaining NAD in [14] is 10 nM (inactive).

For the origin of these results see PubChem BioAssay.
